This passage reports growth results from PubChem BioAssay (NCI).

Structures are written as SMILES. The panel holds about 83,000 compounds, 20% with a hit somewhere; the sample as a whole holds those more often.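 Method: cells in 96-well plates; compound added at one concentration; 48 h incubation; percent growth measured; values under 10 scored active.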 Unmarked numbers belong to inactive results. Activity calls are given as the source filed them.

Some test systems named below: T-47D breast; BT-549 breast; MDA-MB-435 melanoma; SW-620 colon; MCF7 breast; HCT-116 colon; KM12 colon; HCC-2998 colon.
Holding throughout (experiment): NCI-60 one-dose screen, 48 h (100 = growth as untreated, 0 = no growth, -100 = all killed)
What all share (details): 10 µM unless noted

Regarding `CC(C)=C1C=C2CC[C@@H]3[C@](C)(CCC[C@@]3(C)C(=O)O)[C@H]2CC1`, the growth with T-47D breast was 97.6%; in the assay on BT-549 breast, 126%; with MDA-MB-435 melanoma, 101%; with SW-620 colon, 102%; with MCF7 breast it was 95.9%; in the assay with HCT-116 colon, 107%. The growth in the assay on KM12 colon was 101%.
Consider `CCOc1cc(F)c([N+](=O)[O-])cc1[N+](=O)[O-]`, for which the growth was 24.5% with T-47D breast; 87.3% in the assay with BT-549 breast; 37.2% in the assay with MDA-MB-435 melanoma; 19.8% in the assay with SW-620 colon; 15.9% with MCF7 breast; 9.26% (active) in the assay on HCT-116 colon. Also, in the assay on KM12 colon, the growth is -44.7% (active).
Consider `Cc1ccccc1N=C(N)Nc1ccccc1C` (tested in a mixture with another compound), for which the growth with T-47D breast is 76.6%; with BT-549 breast, 96.1%; in the assay on MDA-MB-435 melanoma it was 89.5%; in the assay on SW-620 colon, 74.9%; in the assay on MCF7 breast it was 94.2%; in the assay on HCT-116 colon it was 83.4%. For the same compound, the growth in the assay with KM12 colon is 64.6%.
`[Cl-].[Rh+3].c1ccc(-c2ccnc3c2ccc2c(-c4ccccc4)ccnc23)cc1.c1ccc(-c2ccnc3c2ccc2c(-c4ccccc4)ccnc23)cc1.c1ccc(-c2ccnc3c2ccc2c(-c4ccccc4)ccnc23)cc1`: the growth with T-47D breast was 50.4%; in the assay with BT-549 breast, 42.9%; in the assay with MDA-MB-435 melanoma it was 72.5%; with SW-620 colon it was 99.2%; in the assay with MCF7 breast, 63.3%; with HCT-116 colon, 87.3%. Also, the growth in the assay on KM12 colon was 59.3%.
Consider `CC1(C)N=c2cc3c(cc2N1c1ccc(Cl)cc1)=Nc1ccccc1N3c1ccc(Cl)cc1`, for which the growth is 25.1% with T-47D breast; 44% with BT-549 breast; 77.9% in the assay on MDA-MB-435 melanoma; 53.5% in the assay with SW-620 colon; 28.9% in the assay on MCF7 breast; -41.3% (active) in the assay on HCT-116 colon. Further, the figures for the growth with HCC-2998 colon and in the assay on KM12 colon were 36.9% and 77%, respectively.
On to `CCCCN(CCCC)CCCCCCCCCCO`, for which the growth is 94.6% in the assay on T-47D breast; 102% with BT-549 breast; 107% in the assay with MDA-MB-435 melanoma; 103% in the assay with SW-620 colon; 99% in the assay with MCF7 breast; 90.2% in the assay with HCT-116 colon. Further, the growth with HCC-2998 colon and in the assay with KM12 colon was 103% throughout.
For `NC(=Nc1nc(-c2ccccn2)cc2ccccc12)c1ccccn1`, the growth in the assay with T-47D breast is 16.4%; with BT-549 breast, 23.3%; with MDA-MB-435 melanoma, 22.9%; in the assay on SW-620 colon it was 11.8%; in the assay with MCF7 breast, 9.19% (active); in the assay on HCT-116 colon, 5.82% (active). The growth in the assay on KM12 colon was 16%.
On to `CCN(CC)CC(O)CNc1ccc(NCC2CO2)c2c1C(=O)c1ccccc1C2=O` (stereo not given), for which the growth with T-47D breast was -3.27% (active); with BT-549 breast, -56.9% (active); with MDA-MB-435 melanoma, -62.4% (active); in the assay with SW-620 colon it was -28.7% (active); in the assay on MCF7 breast, -13% (active); in the assay with HCT-116 colon, -11.2% (active). Also, in the assay on KM12 colon, the growth is -69.1% (active).
As for `COC(=O)c1ccc(=O)c2nc3/c(=C/O)c(O)cc(=O)c3[nH]c12`, the growth was 25.6% in the assay with T-47D breast; 5.85% (active) with BT-549 breast; 23.4% in the assay with MDA-MB-435 melanoma; 29.5% in the assay with SW-620 colon; 2.95% (active) with MCF7 breast; -19% (active) with HCT-116 colon. Besides, in the assay with KM12 colon, the growth is 31.1%.
With `O=C(Nc1ccc(Cl)c(Cl)c1)OCc1ccco1`, the growth in the assay with T-47D breast is 38.4%; in the assay on BT-549 breast, 31.6%; in the assay with MDA-MB-435 melanoma it was 0.451% (active); in the assay with SW-620 colon it was 40.4%; in the assay with MCF7 breast, 14.8%; in the assay with HCT-116 colon, 26.6%. Moreover, the growth in the assay on KM12 colon was 8.03% (active).
For the compound `CCCCCCCCCCCCNCCCc1ccccc1`, the growth was 54.9% in the assay with T-47D breast; 85.9% in the assay on BT-549 breast; 100% in the assay on MDA-MB-435 melanoma; 46.1% with SW-620 colon; 25.4% with MCF7 breast; 20.4% in the assay with HCT-116 colon. Also, the growth in the assay with KM12 colon was 27.2%.
Consider `CCC(C)C(N)C(=O)NC(CC(N)=O)C(=O)NC(CC(C)C)C(=O)NC(CCCCN)C(=O)NC(C)C(=O)NC(CC(C)C)C(=O)NC(C)C(=O)NC(C)C(=O)NC(CC(C)C)C(=O)NC(C)C(=O)NC(CCCCN)C(=O)NC(CCCCN)C(=O)NC(C(=O)NC(CC(C)C)C(N)=O)C(C)CC` (stereo not given), for which the growth was 93.9% in the assay on T-47D breast; 134% with BT-549 breast; 77.7% in the assay on MDA-MB-435 melanoma; 103% with SW-620 colon; 97.4% in the assay with MCF7 breast; 82.5% in the assay on HCT-116 colon. Moreover, the growth in the assay with KM12 colon is 90.2%.
Turning to `c1ccc(C2NCCNC2c2ccccc2)cc1` (stereo not given), the growth in the assay with T-47D breast was 104%; with BT-549 breast, 103%; in the assay with MDA-MB-435 melanoma, 102%; with SW-620 colon, 101%; in the assay on MCF7 breast, 103%; with HCT-116 colon, 104%. Also, the growth in the assay with KM12 colon was 110%.
In the case of `CCCCCCN(CCCCCC)CCCNc1nccc2ccccc12`, the growth in the assay with T-47D breast is -13.6% (active); in the assay on BT-549 breast it was 39.7%; in the assay with MDA-MB-435 melanoma, 0.549% (active); with SW-620 colon, 6.78% (active); with MCF7 breast, -28% (active); in the assay on HCT-116 colon it was 8.24% (active). In addition, the growth was -59.4% (active) in the assay with HCC-2998 colon and 9.96% (active) with KM12 colon.
For `CC(CSc1n[nH]c(=S)s1)c1ccccc1` (stereo not given), the growth in the assay with T-47D breast is 110%; in the assay on BT-549 breast it was 112%; in the assay with MDA-MB-435 melanoma it was 109%; in the assay with SW-620 colon it was 112%; with MCF7 breast, 102%; in the assay with HCT-116 colon it was 105%. Also, the growth with KM12 colon was 113%.
Turning to `CCOc1ccc(Nc2nc3c(s2)C(=O)c2ccccc2C3=O)cc1`, the growth with T-47D breast is 59%; in the assay with BT-549 breast, 87.4%; in the assay on MDA-MB-435 melanoma, -80.2% (active); in the assay with SW-620 colon, 70%; in the assay with MCF7 breast it was 42.9%; with HCT-116 colon, 52.7%. Moreover, the growth in the assay with HCC-2998 colon was 118%; in the assay on KM12 colon, 81.4%.
Regarding `O=C1C=C(Cl)C(=O)c2ccccc21`, the growth is 14.9% in the assay on T-47D breast; 98.3% in the assay on BT-549 breast; 112% in the assay with MDA-MB-435 melanoma; 98% in the assay on SW-620 colon; 81.3% in the assay on MCF7 breast; 125% in the assay on HCC-2998 colon. The growth in the assay on KM12 colon was 99.4%.
Take `Oc1ccc(Cl)cc1C(c1cc(Cl)ccc1O)C(Cl)(Cl)Cl`: the growth in the assay with T-47D breast is 9.95% (active); in the assay on BT-549 breast, 44.9%; in the assay with MDA-MB-435 melanoma, 29.4%; with SW-620 colon, 4.62% (active); in the assay on MCF7 breast, 8.95% (active); in the assay with HCT-116 colon, -35.2% (active). Moreover, the growth in the assay with KM12 colon is -55.5% (active).
